Measurements reported in PubChem BioAssay AID449728 (The Scripps Research Institute Molecular Screening Center, 2010).
Among all 330,000 compounds or so, about 900 (0.27%) were called active. The list comes from a sample in which actives are over-represented; it also holds close analogues and randomly drawn compounds. Unmarked numbers belong to inactive results.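 Rule for the calls: active = inhibition above the campaign's mean inhibition across all tested compounds plus 3 SD (cut at about 9.9% in these data); inactive = the rest.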

Test: bacterial viability reduction in E. coli – absorbance, OD600, counter-screen for AddAB inhibitor project, primary screen (AID 449728)
Conditions: E. coli V3065 growth, 18 h, at 11.9 µM, stronger effect = higher value

Row | Structure (SMILES) | inhibition
1 | C/C(=N/O)c1ccc2ccc3ccccc3c2c1 | 1.2%
2 | COCCNC(=O)CN1C2CCC1CC(O)(c1cccnc1)C2 (stereo not given) | -3.36%
3 | O=c1[nH]c(=O)n(-c2ccc(F)cc2)c(O)c1C=NCCN1CCCCC1 | -0.49%
4 | O=[N+]([O-])c1cnc2ccc3ccccc3c2c1 | 53.1% (active)
5 | Cc1ccc(-n2c(-c3ccc([N+](=O)[O-])cc3)nc3ccccc3c2=O)cc1 | -0.79%
